The test system of test [1] is MILI (PIWIL2) piRISC loaded with L1MC piRNA (26 nt). The test is described as follows: pre-steady-state target cleavage rate (min^-1); guide: L1MC piRNA 5'p-UAACUAAAUACUAUGCAAGCUGUAGG; higher = faster piRNA-guided slicing of the target. A digest of the protocol:
(§1)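 In Cleave-'n-Seq, a transcribed, DNA-blocked target RNA library (0.1 nM) was combined with 1 nM active affinity-purified piRISC bearing one synthetic guide, with or without 500 nM GTSF1 partner protein. Reactions ran in HEPES–potassium acetate buffer at 33 °C for 0–8 or 0–960 min. Uncleaved targets were sequenced and normalised to depth and to weakly complementary targets, three trials were pooled, and k3 was capped at 0.0001 min^-1. The pre-steady-state cleavage rate was obtained by fitting a burst-and-steady-state model.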

Test [2] relates to EfPiwi piRISC loaded with L1MC piRNA (26 nt). The test is described as follows: pre-steady-state target cleavage rate (min^-1); auxiliary factor: none (no Gtsf1); guide: L1MC piRNA 5'p-UAACUAAAUACUAUGCAAGCUGUAGG; higher = faster piRNA-guided slicing of the target. A digest of the protocol:
as §1

The test system is the same in test [3]. The test is described as follows: pre-steady-state target cleavage rate (min^-1); auxiliary factor: 500 nM Ephydatia muelleri Gtsf1; guide: L1MC piRNA 5'p-UAACUAAAUACUAUGCAAGCUGUAGG; MIWI and MILI are mouse PIWI proteins and EfPiwi is from a freshwater sponge; tags in brackets are library labels; higher = faster piRNA-guided slicing of the target. Put shortly: as §1
Setting [4] is: auxiliary factor: 500 nM mouse GTSF1.
Setting [5] is: auxiliary factor: none (no GTSF1).

± gives the standard deviation. A value given as a limit tells only on which side of the number the result lay.

UCCUGGAUGUCGAAGCAUAGUAUUUAGGUA: the “pre-steady-state target cleavage rate” value in test [1] (setting [4]) is 0.00926 ± 0.0047; in test [2], < 0.0001.

With UCCUCCUACAGCUUGCAAUCUAUUUUCAAA, the “pre-steady-state target cleavage rate” value in test [1] (setting [4]) is 0.0216 ± 0.0095; in test [2], < 0.0001.

For UCCUGGAUGUCCUUGCAUUCAAUUUAGUAA, the “pre-steady-state target cleavage rate” value in test [2] was < 0.0001.

With UCCUCCUACACGAUGCAUAGUAUUUACAAA, the “pre-steady-state target cleavage rate” value was 0.122 ± 0.021 in test [1] (setting [4]) and < 0.0001 in test [2].

On to UCCUGCUACAGCUUGCAAUCUAUUUUCAAA, for which the “pre-steady-state target cleavage rate” value in test [1] (setting [4]) was 0.00419 ± 0.0036; in test [2] it was < 0.0001.

As for UCCUGGAUGUCGAUGCAUAGUAUUCAGUUA, the “pre-steady-state target cleavage rate” value in test [1] (setting [4]) was 0.0263 ± 0.0083; in test [2] it was < 0.0001.

In the case of UCCUGGAUGUCGAACGUUAGUUUAUAGUUA, the “pre-steady-state target cleavage rate” value in test [2] is < 0.0001.

On to UCCUGGAUGUCGAACGUAUGUAUUUAUUA, for which the “pre-steady-state target cleavage rate” value in test [2] is < 0.0001.

In the case of UCCUGGAUGUCGAACGUAAGAUUUAGUUA, the “pre-steady-state target cleavage rate” value in test [2] was < 0.0001.

Turning to UCCUGGAUGUCGAAGGAUAGUAUUUAGUUA, the “pre-steady-state target cleavage rate” value in test [2] was < 0.0001.

In the case of UCCUGGAUGUCGUUACAUAGUAUUUAGUUA, the “pre-steady-state target cleavage rate” value is 0.105 ± 0.011 in test [1] (setting [4]), 0.00442 ± 0.0022 in test [1] (setting [5]) and < 0.0001 in test [2].

Regarding UCCUGGAUGUCCUUCCAUAGUAAUUAGUUA, the “pre-steady-state target cleavage rate” value in test [2] was < 0.0001.

Regarding UCCUGCUACAGGAAGCAUAGUAUUUACAAA, the “pre-steady-state target cleavage rate” value in test [1] (setting [4]) was 0.0258 ± 0.008; in test [2], < 0.0001.

Consider UCCUGGAUGUCCUUGCAUACAAUUUAGUUA, for which the entries for the “pre-steady-state target cleavage rate” value in test [1] (setting [5]) and in test [2] were 0.00248 ± 0.0024 and < 0.0001, respectively.

On to UCCUGGAUGUCGAACGUAAGUAUUUAGUCA, for which the “pre-steady-state target cleavage rate” value in test [2] was < 0.0001.

UCCUGGAUCAGCUUGGAUACUAUUUAGUUA: the “pre-steady-state target cleavage rate” value in test [1] (setting [4]) was 0.0383 ± 0.01; in test [2], < 0.0001.

In the case of UCCUGGAUGUCGAACGUAAGUAUUUAUUA, in test [2], the “pre-steady-state target cleavage rate” value was < 0.0001.

On to UCCUGGAUGUCGAACGUUAGAAUUUUGUUA, for which, in test [2], the “pre-steady-state target cleavage rate” value was < 0.0001.

On to “UCCUGGAUGUCCUUGCAAUCAUAAAUCAAA [g14:g19:cont:t1A]”, for which the “pre-steady-state target cleavage rate” value in test [2] is < 0.0001.

Consider UCCUGGAUCAGGAAGCAUAGUAUUUAGAAA, for which the “pre-steady-state target cleavage rate” value was 0.0247 ± 0.0063 in test [1] (setting [4]) and < 0.0001 in test [2].

With UCCUGGAUGUCCUUGCAUAGUAAUUACUUA, the “pre-steady-state target cleavage rate” value in test [1] (setting [4]) is 0.0143 ± 0.0067; in test [2], < 0.0001.

In the case of UCCUCCUACAGCUUGCAUAGAAUUUUCAAA, the “pre-steady-state target cleavage rate” value in test [1] (setting [4]) was 0.0466 ± 0.015; in test [2] it was < 0.0001.

UCCUGGAUGUCGUUGCAUAGUAUAUAGAUA: the “pre-steady-state target cleavage rate” value in test [2] was < 0.0001.

Consider UCCUGGAUGAGCUUGGAUUGUAUUUAGUUA, for which the entries for the “pre-steady-state target cleavage rate” value in test [1] (setting [4]) and in test [2] were 0.0185 ± 0.0063 and < 0.0001, respectively.

In the case of UCCUGGAUGUCGAAGCAUAGUAUUUAGAUA, the “pre-steady-state target cleavage rate” value in test [1] (setting [4]) is 0.00991 ± 0.0044; in test [2], < 0.0001.

Turning to UCCUGGAUCAGCUUGCAUAGUAUUUACUUA, the results for the “pre-steady-state target cleavage rate” value in test [1] (setting [4]), in test [1] (setting [5]) and in test [2] were 0.0636 ± 0.008, 0.00403 ± 0.0024 and < 0.0001, respectively.

On to UCCUGCUACAGGUUGCAUAGUAUUUACAAA, for which the “pre-steady-state target cleavage rate” value was 0.0112 ± 0.0054 in test [1] (setting [4]), < 0.0001 in test [2] and 0.00244 ± 0.0017 in test [3].

With UCCUGGAAGAGCUUGCAUACUAUUUAGUUA, the “pre-steady-state target cleavage rate” value in test [1] (setting [4]) is 0.0778 ± 0.014; in test [1] (setting [5]), 0.00312 ± 0.0024; in test [2] it was 0.00581 ± 0.0041; in test [3], 0.00438 ± 0.0026.

Take UCCUGGAUCAGCUUGCAUAGCAUUUAGUUA: the “pre-steady-state target cleavage rate” value in test [1] (setting [4]) was 0.08 ± 0.012; in test [1] (setting [5]) it was 0.00359 ± 0.0025; in test [2], 0.00546 ± 0.0038; in test [3], 0.00774 ± 0.0021.

For UCCUGGAUCAGCUUGCAUAGUAGUUAGUUA, the “pre-steady-state target cleavage rate” value in test [1] (setting [4]) was determined as 0.201 ± 0.016; in test [1] (setting [5]), 0.00826 ± 0.0022; in test [2], 0.0324 ± 0.012; in test [3], 0.0207 ± 0.0049.

The values are drawn from the supplement of paper PMC10338343.
